# Reference: PubChem BioAssay (EPA / NIEHS)
# Calls of active or inactive are those of the source. The calls were made as follows: active = hit-call score of the fitted dose curve at least 0.9, where 1 is the maximum; inactive = score below 0.9.
# Assay: APR_HepG2_NuclearSize_1hr: Apredica 1-hour HepG2 Assay for Nuclear Size (AID 2282670)
# Conditions: high-content imaging, actives raise or lower the signal
# Experimental: APR_HepG2_1hr is a cell-based, multiplexed-readout assay that uses HepG2, a human liver cell line, with measurements taken at 1 hour after chemical dosing in a 384-well plate.APR_HepG2_NuclearSize_1hr is one of 10 assay component(s) measured or calculated from the APR_HepG2_1hr assay. It is designed to make measurements of cell phenotype, a form of morphology reporter, as detected with fluorescence intensity signals by HCS Fluorescent Imaging technology.Data from the assay component APR_HepG2_NuclearSize_1hr was analyzed into 1 assay endpoint. This assay endpoint, APR_HepG2_NuclearSize_1hr, was analyzed with bidirectional fitting relative to DMSO as the negative control and baseline of activity. Using a type of morphology reporter, measures of all nuclear dna for gain or loss-of-signal activity can be used to understand the signaling at the nuclear-level. Furthermore, this assay endpoint can be referred to as a primary readout, because this assay has produced multiple assay endpoints where this one serves a signaling function. To generalize the intended target to other relatable targets, this assay endpoint is annotated to the cell morphology intended target family, where the subfamily is organelle conformation.
# Cells were treated with dimethyl sulfoxide (DMSO) as a solvent control at a final concentration of 0.5% v/v or with compounds in DMSO with a resulting final DMSO concentration of 0.5% v/v. Compound treatment was done at concentrations of 0.39, 0.78, 1.56, 3.12, 6.24, 12.5, 25, 50, 100, and 200 uM in duplicate on each plate. Cells were treated with compounds for 1, 24, or 72 hr. Carbonyl […] m-chloro-phenylhydrazone (CCCP) and taxol were used as positive controls for mitochondrial function and cytoskeletal stability, respectively; DMSO served as the negative control for this experiment. Cells were fixed by the direct addition of 50 uL formaldehyde in Hank's Balanced Salt Solution (HBSS) to a final concentration of 3.7%. After incubation in the fixation medium for 30 min at room temperature (293-298 K), cells were rinsed twice with HBSS and treated with cell permeabilization buffer (16 uL of 0.5% Triton X-100) for 10 min at room temperature (293-298 K) before labeling. For mitochondrial membrane potential and mitochondrial measurements, pre-fixed cells were incubated with 50 uL of MitoTracker Red CMXRos (Invitrogen) at a concentration of 250 nM for 30 min before fixation. In the remaining cases, post-fixed cells were labeled by incubation with a multiplexed mixture of primary antibodies in HBSS for 60 min at room temperature (293-298 K) to detect immunoreactivity of c-Jun (1:500), phospho-histone H3 (1:100), phospho-histone H2A.x (1:200), p53 (1:400), alpha-tubulin (1:200) and Hoechst 33342 (2 ug/mL). Cells were labeled for multiplexed imaging on two separate plates: a) Hoechst 33342, MitoTracker Red, phospho-histone H3, and alpha-tubulin, and b) Hoechst 33342, phospho-histone H2A.x, and c-Jun. A final rinse with HBSS (50 uL) was performed before analysis. The primary and secondary antibodies for the proteins were phospho-histone H3 (rabbit anti-phospho-histone H3 and FITC-donkey anti-rabbit IgG), phospho-histone H2A.x (mouse anti-phospho-histone H2A.x and FITC-donkey anti-mouse IgG), c-Jun (rabbit anti-phospho-c-Jun and Cy3-donkey anti-rabbit IgG), p53 (sheep anti-p53 and Cy5-donkey anti-sheep IgG), alpha-tubulin (mouse anti-alpha-tubulin and Cy5-donkey anti-mouse IgG). These antibodies are available as the CellCiphr HepG2 assay kit (Millipore).Digital images of each well were captured using a Cellomics ArrayScan VTI (Thermo Scientific Cellomics) (0.8 NA objective, 0.63x optical coupler, and XF-93 filter set) at 20x magnification. The images were acquired using the autofocus feature of the ArrayScan instrument, which entails the following steps. First, the camera focuses on channel 1 (Hoechst 33342), where nuclei are identified. Second, a Z offset of 1 um is used for capturing mitochondria (MitoTracker Red). […]
Structure (SMILES),outcome,AC50
O=C1c2ccccc2C(=O)N1SC(Cl)(Cl)Cl,inactive,–
COP(=S)(OC)Oc1ccc([N+](=O)[O-])cc1,inactive,–
CNC(=O)Oc1cccc(N=CN(C)C)c1,inactive,–
Clc1ccccc1-c1nnc(-c2ccccc2Cl)nn1,inactive,–
Oc1ccc(Cl)cc1Cc1ccccc1,–,112 µM (active)
CCOCN(C(=O)CCl)c1c(C)cccc1CC,inactive,–
CCC(C)(NC(=O)c1cc(Cl)c(C)c(Cl)c1)C(=O)CCl (stereo not given),inactive,–
CNC(=O)Oc1ccccc1OC(C)C,inactive,–
O=S(=O)(O)C(F)(F)C(F)(F)C(F)(F)C(F)(F)C(F)(F)C(F)(F)C(F)(F)C(F)(F)F,inactive,–
O=C(O)CCCOc1ccc(Cl)cc1Cl,inactive,–
COc1cc(OC)nc(NC(=O)NS(=O)(=O)c2cc(NC=O)ccc2C(=O)N(C)C)n1,inactive,–
C#CCN1C(=O)COc2cc(F)c(N3C(=O)C4=C(CCCC4)C3=O)cc21,inactive,–
CC(C)OC(=O)Nc1cccc(Cl)c1,inactive,–
O=C(O)C(F)(F)C(F)(F)C(F)(F)C(F)(F)C(F)(F)C(F)(F)C(F)(F)F,inactive,–
CNC(=O)CSP(=S)(OC)OC,inactive,–
CC[C@H](C)[C@H]1O[C@]2(C=C[C@@H]1C)C[C@@H]1C[C@@H](C/C=C(\C)[C@@H](O[C@H]3C[C@H](OC)[C@@H](O[C@H]4C[C@H](OC)[C@@H](O)[C@H](C)O4)[C@H](C)O3)[C@@H](C)/C=C/C=C3\CO[C@@H]4[C@H](O)C(C)=C[C@@H](C(=O)O1)[C@]34O)O2 (tested in a mixture with another compound),inactive,–
[2H]C1([2H])[n+]2ccccc2-c2cccc[n+]2C1([2H])[2H],inactive,–
CCOC1Oc2ccc(OS(C)(=O)=O)cc2C1(C)C (stereo not given),inactive,–
CNC(=O)/C=C(\C)OP(=O)(OC)OC,inactive,–
Cc1[nH]c(=O)n(C(C)(C)C)c(=O)c1Cl,inactive,–

Structure (SMILES),outcome,AC50
CCS(=O)(=O)c1cccnc1S(=O)(=O)NC(=O)Nc1nc(OC)cc(OC)n1,inactive,–
CC(C)(C)C(O)C(Oc1ccc(Cl)cc1)n1cncn1 (stereo not given),inactive,–
CCCN(CCC)c1c([N+](=O)[O-])cc(C(F)(F)F)cc1[N+](=O)[O-],inactive,–
CCOc1nc(NC)nc(NC(=O)NS(=O)(=O)c2ccccc2C(=O)OC)n1,inactive,–
ClC1C(Cl)C(Cl)C(Cl)C(Cl)C1Cl (stereo not given),inactive,–
CC1(C)C(C=C(Cl)Cl)C1C(=O)OC(C#N)c1ccc(F)c(Oc2ccccc2)c1 (stereo not given),inactive,–
O=C(O)COc1ccc(Cl)cc1Cl,inactive,–
Cc1cc(C)nc(NC(=O)NS(=O)(=O)c2ccccc2C(=O)OC2COC2)n1,inactive,–
CCCN(CCOc1c(Cl)cc(Cl)cc1Cl)C(=O)n1ccnc1,inactive,–
COC(=O)c1ccccc1S(=O)(=O)NC(=O)Nc1nc(C)nc(OC)n1,inactive,–
COC(=O)c1ccccc1S(=O)(=O)NC(=O)N(C)c1nc(C)nc(OC)n1,inactive,–
O=C(NC(=O)c1c(F)cccc1F)Nc1ccc(OC(F)(F)C(F)OC(F)(F)F)c(Cl)c1 (stereo not given),inactive,–
Oc1cc(Cl)ccc1Oc1ccc(Cl)cc1Cl,–,158 µM (active)
OCCOc1ccccc1,inactive,–
CC(C)N(C(=O)COc1nnc(C(F)(F)F)s1)c1ccc(F)cc1,inactive,–
COC(=O)c1ccccc1CS(=O)(=O)NC(=O)Nc1nc(OC)cc(OC)n1,inactive,–
COP(=O)(OC)OC=C(Cl)Cl,inactive,–
O=[N+]([O-])/N=C1\NCCN1Cc1ccc(Cl)nc1,inactive,–
O=C(Nc1ccccc1)Nc1cnns1,inactive,–
O=S1OCC2C(CO1)C1(Cl)C(Cl)=C(Cl)C2(Cl)C1(Cl)Cl (stereo not given),inactive,–
